Reference: PubChem BioAssay (NCATS)
Inconclusive results are not listed. Values without a mark were called inactive. Calls follow the shape of the full dose curve.

experiment: qHTS for inhibitors of Rabies Virus screened against the NCATS CANVASS Library (AID 1347402); conditions: Rabies virus infection cell assay; series mostly up to 45.9 µM; activity change, negative = inhibition: at the top concentration; also: 0% is about no effect

SMILES | activity change, negative = inhibition
CC(=O)N[C@H](C)c1nc(/C=C/C=C/C(=O)CC2CC(=O)CC[C@]2(C)O)cs1 (stereo not given in full) | -4.07%
O=Cc1ccc2n1C[C@@]1(C[C@H](O)[C@H](O)CO1)OC2 | 10.3%
C=C1[C@H]2CC[C@@]3(C=CC(=O)[C@@](C)(CCC(=O)Nc4c(O)ccc(C(=O)O)c4O)C3C2)[C@H]1O (stereo not given in full) | -7.81%
O=C1c2c(O)cc(O)cc2O[C@@H](c2ccc(O)cc2)[C@@H]1c1c(O)cc(O)c2c(=O)cc(-c3ccc(O)c(O)c3)oc12 | 4.05%
CC(CCC[C@]1(C)C(=O)C=C[C@@]23C[C@]4(C)O[C@@H](C[C@@H]4[C@H]2O)C31)C(=O)O (stereo not given in full) | -0.0817%
COc1ccc2cc(NC(=O)C3=NO[C@H]4[C@H](O)C=C[C@@H](Cl)[C@@]4(O)C3)c(=O)oc2c1OC | -7.85%
Cc1occ2c1C(=O)c1c(cc(O)c(O)c1O)C2=O | -33.2%
C/C=C/C1C=CC2CC(C)CC(C)C2C1C(=O)CC(=O)NC(CO)C/C=C/CCCCC (stereo not given) | -19%
C=CC(CCCCC)C1C(=O)NC(=O)C1C(=O)C1C2C(C)CC(C(=O)O)CC2CC1(O)C(=O)/C=C/C (stereo not given) | -1.16%
C[C@@]12CCC[C@@](C)(C(=O)O)[C@H]1CC[C@]13C[C@H]4C[C@H](O[C@@]4(C)C1)[C@H]32 | -22.6%
